Rows were chosen to be rich in hits. Some 19% of all compounds tested hit in one or more screens of this group.
DT40 TDP1 no CPT = qHTS for Inhibitors of human tyrosyl-DNA phosphodiesterase 1 (TDP1): qHTS in cells in absence of CPT. DT40 Tdp1-/- hTDP1 cells, no CPT, ATP luminescence, 48 h. Potency, µM (series often up to 46.2 µM), for inactives: at the top dose activity change, negative = growth inhibition, usual class: inhibitors. actives 15% (n = 420,000); note: potency is the fitted concentration of half-maximal effect; nearly all actives have a fitted effect of over 55% in size
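Growth of hTDP1-complemented DT40 Tdp1-knockout cells is measured by ATP luminescence after at least 48 hr compound exposure at 37 °C, with DMSO substituting for the 20 nM CPT used in the parallel screen.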
HT1080 IDH1KD tx = HT-1080 IDH1 knockdown cell toxicity (counter line); Potency, µM (series often up to 46.1 µM), without a hit: top-dose activity, negative = toxicity, actives largely listed as cytotoxic; actives 2% (n = 360,000); AID 686971; HT-1080 IDH1 knockdown viability, ATP luminescence, 48 h;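 note: potency is the fitted concentration of half-maximal effect; 0% = DMSO wells and -100% = cell-free medium wells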
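Luminescent ATP read-out (CellTiter-Glo, 10 min at room temperature) after 48 h compound exposure at 37 °C gave viability of IDH1-knockdown HT-1080 cells. Activity was normalised to DMSO and cell-free wells, then fitted as concentration-response curves.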
TDP1 cell CPT = DT40-hTDP1 cell growth loss with CPT. Potency, µM (series often up to 46.2 µM), for inactives: top-dose activity change, negative = growth inhibition, hits mostly inhibitors. actives 12% (n = 420,000). chicken DT40 Tdp1-/-;hTDP1 cells + 20 nM CPT, ATP luminescence, 48 h; note: potency is the fitted concentration of half-maximal effect; nearly all actives have a fitted effect of over 55% in size
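Chicken DT40 Tdp1-/- cells stably complemented with human TDP1 were seeded at 400 cells/well in medium containing 20 nM camptothecin, exposed to pin-transferred compounds, and grown at 37 °C for at least 48 hr. Viability was read as ATP luminescence.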
HT1080NT lethal = kills 2HG-producing HT-1080-NT fibrosarcoma cells | HT-1080-NT fibrosarcoma viability, CellTiter-Glo ATP luminescence, 48 h | Potency, µM (series often up to 46.1 µM), without a hit: at the top dose activity, negative = less viability, usual class: cytotoxic | AID 686970 | actives 1.6% (n = 360,000);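 note: NT is the 2HG producing partner of a matched IDH1 knockdown line; potency is the fitted concentration of half-maximal effect; 0% = DMSO-treated cells and -100% = media-only wells without cells; nearly all actives have a fitted effect of over 55% in size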
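Toxicity toward the 2HG-producing NT line was scored as %Activity, normalised to DMSO and no-cell wells, from CellTiter-Glo luminescence after 48 hours' treatment.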
IL1B secr inh = inflammasome signaling inhibition, IL-1 beta readout; THP-1 LPS/ATP IL-1B secretion, AlphaLISA, 16 h; stronger effect = lower value; activity change, % at 57.5 µM; actives 4.7% (n = 360,000); in the data active = activity change below about -50%; inconclusive = mostly about -30% to -49%
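Secreted IL-1B measured by AlphaLISA bead assay after 16 h compound exposure of THP-1 cells; compounds (final up to 57.5 uM) added 1 h before LPS (250 ng/mL) and ATP (1.25 mM) stimulation; lower signal means less secretion.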
Starred values were filed as active, the others as inactive; u = inconclusive; x = not tested or not shown; [ ] = remark or other dose. Unless noted, calls come from the whole dose curve; as a rule, active = well fitted curve in the direction sought with a large enough effect; inconclusive = small, poorly fitted or top-dose-only effect, or another doubt; inactive = no such curve, though single readings can be large; an effect the other way counts as inactive or inconclusive. Unless noted, % is set by controls: 0 for no effect and ±100 for the full control effect.

SMILES	DT40 TDP1 no CPT	HT1080 IDH1KD tx	TDP1 cell CPT	HT1080NT lethal	IL1B secr inh
CC(C)c1ccc(NC(=O)CN2C=NS(=O)(=O)c3ccccc32)cc1	-18%	x	0%	x	x
CN1CCN(C(=O)c2ccc(CSc3ccc(Cl)cc3)cc2)CC1	23µM*	3%	21µM*	-1%	-62*
Cc1ccc(C(=O)OCC(=O)NC2CC2)cc1S(=O)(=O)N1CCOCC1	23%	8%	2%	15%	10
COc1ccc(Oc2ccc(NC(=O)c3ccccc3C)cc2)cc1	21µM*	u	u	u	u
Brc1cc2c(cc1/C=N/Nc1nc3ccccc3s1)OCO2	u	2%	15µM*	4%	7
CCN(CC)S(=O)(=O)c1ccc(NC(=O)c2c(C)oc3ncnc(N4CCCCC4)c23)cc1	15µM*	x	21µM*	x	x
COc1ccc(C(=O)Nc2ccc(N3CCN(C(=O)c4ccccc4C)CC3)cc2)cc1	8.2µM*	7%	8.2µM*	-2%	u
CCOC(=O)c1ccc(NC(=O)Cc2ccc(-n3c(CC)nc4cccnc43)cc2)cc1	26µM*	x	18µM*	x	x
COCCCn1c(O)c(/C=C2\N=C(C#N)C(=Nc3ccc(C)cc3)O2)sc1=S	3.3µM*	u	u	u	-82*
Cc1cc(NC(=O)CN2CCOCC2)n(-c2ccccc2)n1	-7%	17%	2%	15%	-2
CCOc1ccc(NC(=O)c2cc3ccccc3cc2O)cc1	u	2%	u	6%	-18
Cc1nn(-c2ccccc2)c(-n2cccc2)c1C(=O)N1CCN(c2ccccc2)CC1	23µM*	x	u	x	x
O=C(N/C(=C\c1ccc(Br)cc1)C(=O)N1CCOCC1)c1ccc([N+](=O)[O-])cc1	-1%	-13%	-6%	-6%	8
Cc1ccc(/C=C2/NC(=O)N(Cc3ccccc3F)C2=O)s1	3%	-5%	u	-2%	22
Cn1cc(-c2coc3c(C(=O)NCc4cccc(Cl)c4)cccc23)cn1	5.8µM*	-22%	u	u	-68*
Cc1ccc(Nc2nc(N)nc(N)c2N=O)cc1Cl	13µM*	-1%	10µM*	1%	x
Cc1ccc(NC(=O)C2CCN(c3cnccn3)CC2)cc1	-23%	-10%	0%	-2%	5
CCOC(=O)c1c(S(=O)(=O)N(C)C2CCCCC2)c(C)n(C)c1C	-19%	4%	-27%	-4%	10
O=C(COc1ccccc1)NCc1nnc2c3ccccc3c(-c3ccccc3)nn12	u	-8%	u	-15%	0
CCCCc1nc(C(N)=O)c2[nH]c(=O)n(-c3ccc(OCC)cc3)c2n1	0%	2%	18%	8%	-1
NC(=O)CN1C(=O)C(O)(CC(=O)/C=C\C=C\c2ccccc2)c2ccccc21 (configuration not stated)	u	-1%	u	2%	-86*
O/N=C/c1ccccc1Oc1ccc(Cl)cc1	16µM*	-8%	u	-9%	-13
Cc1ccc2c(c1)[C@H]1[C@H](CO2)[C@H](c2ccccc2)[C@]2(C)C(=O)Nc3cc(F)ccc3C(=O)N12	u	8.2µM*	u	u	u
CCCNC(=S)N1CCC(NC(=O)C2CCCCC2)CC1	u	1%	16µM*	11%	11
O=C(NCc1ccccc1)c1ccc(-c2cn[nH]c2)c2ccoc12	u	u	-49%	-27%	-23
SMILES	DT40 TDP1 no CPT	HT1080 IDH1KD tx	TDP1 cell CPT	HT1080NT lethal	IL1B secr inh
Cc1ccc(OCC(=O)c2cc(C)n(C3CC3)c2C)c([N+](=O)[O-])n1	23µM*	3%	u	4%	4
CN(C)c1ccc(-c2ccc(CCO)cc2)cc1	-19%	x	-16%	x	x
Cn1nc(-c2ccncc2)nc2c(=O)n(C)c(=O)nc1-2	0.35µM*	x	0.32µM*	x	x
Cc1cccc(C)c1NC(=S)NC(=O)c1cccc(Cl)c1	u	18%	u	9%	5
CCCCCCN1C[C@H](O)[C@@H](n2cc(-c3ccc(F)cc3)nn2)C[C@@H]1c1ccccc1	21µM*	u	21µM*	u	-20
C(=N\Nc1nc(Nc2ccccc2)nc(N2CCOCC2)n1)/c1c[nH]c2ccccc12	8.2µM*	u	12µM*	u	-81*
Cc1nc(N2CCOCC2)c2c(C)c(C(=O)Nc3ccc(F)cc3Cl)sc2n1	1%	14%	-9%	22%	-14
COc1cc(CC(=O)OCC(=O)N2CCCCC2)cc(OC)c1OC	-4%	-1%	10%	14%	20
Cc1cc(OCC(=O)NCC(C)C)cc(C)c1Br	-22%	1%	u	6%	-10
COc1cccc(NC(=O)CN2C(=O)COc3ccc(S(=O)(=O)N4CCC(C)CC4)cc32)c1	u	-6%	u	2%	u
CC(C)C(=O)NC(c1cccc([N+](=O)[O-])c1)c1ccc2cccnc2c1O (configuration not stated)	4.6µM*	u	4.6µM*	-26%	84
CC(=O)c1c(C)[nH]c(C(=O)CN2CCN(S(=O)(=O)c3ccc(C(C)C)cc3)CC2)c1C	10µM*	-10%	15µM*	-6%	2
C=CCC[C@@H](Cc1ccc(F)cc1)C(=O)OC[C@@H](Cc1c[nH]c2ccccc12)NC(=O)[C@@H](CC=C)CC(=O)NCCO	u	-29%	u	-28%	-65*
COc1ccc(C(=O)/C=C/c2ccc(N3CCCCC3)c([N+](=O)[O-])c2)cc1	u	3%	u	-2%	-101*
Cc1nc2cncnc2n(Cc2ccccc2Cl)c1=O	-1%	x	-16%	x	x

Screening results (PubChem)
